# Measurements published in ChEMBL document CHEMBL3433997, “St. Jude Leishmania screening dataset” (2016).
# Experiments:
# Assay type in all cases: functional
# [1] = target: Solute carrier family 2, facilitated glucose transporter member 1 (Homo sapiens) (UniProt P11166); assay: ST_JUDE_LEISH: Cytotoxicity at 2uM final concentration against transgenic Leishmania Mexicana promastigotes LmGLUT1 that are glucose transport deficient and complemented with the human glucose transporter GLUT1. Activity is measured by DNA content using SYBR green in vitro
# Solute carrier family 2, facilitated glucose transporter member 1 (Homo sapiens), sequence (P11166 whole entry): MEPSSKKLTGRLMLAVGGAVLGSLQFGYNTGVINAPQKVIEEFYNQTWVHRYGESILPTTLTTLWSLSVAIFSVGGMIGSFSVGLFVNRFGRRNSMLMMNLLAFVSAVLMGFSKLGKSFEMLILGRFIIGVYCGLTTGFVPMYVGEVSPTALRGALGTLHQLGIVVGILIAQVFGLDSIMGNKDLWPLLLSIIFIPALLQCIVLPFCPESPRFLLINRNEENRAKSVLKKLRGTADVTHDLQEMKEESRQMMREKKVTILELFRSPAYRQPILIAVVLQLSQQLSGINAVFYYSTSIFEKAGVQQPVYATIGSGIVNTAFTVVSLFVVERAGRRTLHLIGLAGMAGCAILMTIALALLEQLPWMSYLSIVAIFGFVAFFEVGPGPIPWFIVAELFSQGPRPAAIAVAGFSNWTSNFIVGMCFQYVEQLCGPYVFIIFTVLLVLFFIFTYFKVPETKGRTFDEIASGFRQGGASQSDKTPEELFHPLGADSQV
# [2] = target: Hexose transporter 1 (Plasmodium falciparum) (UniProt O97467); assay: ST_JUDE_LEISH: Cytotoxicity at 2uM final concentration against transgenic Leishmania Mexicana promastigotes LmPfHT that are glucose transport deficient and complemented with the Plasmodium falciparum hexose transporter. Activity is measured by DNA content using SYBR green in vitro
# [3] = target: Glucose transporter (Leishmania mexicana) (UniProt O61059); assay: ST_JUDE_LEISH: Cytotoxicity at 2uM final concentration against transgenic Leishmania Mexicana promastigotes LmGT2 that are glucose transport deficient and complemented with the L. Mexicana glucose transporter 2. Activity is measured by DNA content using SYBR green in vitro
SMILES,inhibition [1],inhibition [2],inhibition [3]
CCCCCC(=O)NCC(NCCCNc1cc(=O)c2ccccc2[nH]1)c1cc(Br)cc(Br)c1 (stereo not drawn),5.16%,2.44%,5.39%
Cn1cc(C2CCN(CCCCNC(=O)c3ccc(C(=O)Nc4ccc(C#N)cc4)cc3)CC2)c2ccccc21,9%,7.5%,7%
CCOc1ncccc1CN1CCC(N2CCc3cc(NC(=O)c4cc(C)on4)ccc32)C1 (stereo not drawn),-0.44%,0.36%,-0.18%
Cc1cc(Br)cnc1CCCCNc1cc(=O)c2ccccc2[nH]1,4.59%,6.14%,4.81%
O=C(NCCCNc1nc2ccccc2[nH]1)c1cccc(OC(F)(F)F)c1,2.27%,-0.62%,1.46%
O=C(Nc1cccc(CN2CCN(Cc3ccc(O)cc3)CC2)c1)c1cc2ccccc2s1,8.18%,7.34%,8.57%
COc1ccc(C(=O)C2CCN(CCCCNC(=O)c3ccc(NC(=O)c4cc(Cl)cc(Cl)c4)cc3)CC2)cc1,3.02%,4.08%,2.05%
COc1ccc2nccc([C@@H](O)CN3CCC(NC(=O)/C=C/c4ccc5[nH]c(=O)ccc5c4)CC3)c2c1,2.93%,1.78%,2.05%
COc1cc(NC(=O)/C=C/c2ccc(-c3ccccc3)cc2)ccc1OCCN(C(C)C)C(C)C,60.5%,55.8%,23.4%
CCSc1ccccc1CON1C(=N)N=C(N)NC1(C)C,15.4%,19.1%,18.7%
CC(=O)c1c[nH]c(C(=O)Nc2ccc(-c3cn4ccccc4n3)cc2)c1,11.8%,10.9%,10.2%
O=C(c1cc(C(=O)Nc2ccc(F)cc2)c(=O)n(-c2ccc(F)cc2)c1)c1cc(Cl)ccc1O,0.23%,2.19%,0.22%
c1ccc(CN2CCC(NCc3ccc(-c4ccc(CNCc5cccnc5)cn4)cc3)CC2)cc1,3.27%,2.84%,3.77%
N#CN1CC[C@H](CS(=O)(=O)c2cccc(Br)c2)C1,6.21%,4.67%,2.05%
Cc1cc(N[C@@H](Cc2ccccc2)C(=O)NCCc2ccccc2)nc(NCCc2ccc(F)cc2)n1,-1.91%,-1.86%,-1.12%
O=C(Nc1cccc(C(F)(F)F)c1)Nc1ccc(F)c([N+](=O)[O-])c1,2.84%,3.09%,-0.74%
NC[C@H](CC1CCCCC1)NC(=O)c1ccc(-c2ccnc3[nH]ccc23)s1,7.16%,3.21%,2.91%
COc1cccc(-c2cc(C(=O)Nc3ccc4[nH]c(-c5ccccc5)nc4c3)[nH]n2)c1,4.77%,3.14%,1.09%
CCOc1ccccc1C=CC(=O)Nc1ccc2nc(N3CCN(C)CC3)cc(C)c2c1,5.87%,2.96%,4.24%
CC(C)(C)NCC(O)COc1ccc(Cl)cc1C1=NNC(=O)CC1 (stereo not drawn),1.53%,1.45%,0.82%
CCCCN(CCCC)CCC(O)C(=Cc1ccc(Cl)cc1Cl)c1ccc(C(F)(F)F)cc1N (stereo not drawn),-0.65%,0.65%,0.7%
CCCCN(C(=O)c1ccccc1C)c1nnc(-c2ccccc2C)s1,2.08%,1.53%,-0.2%
O=C(Nc1cccc(Cl)c1Cl)NC1CCN(Cc2cccc(O)c2)CC1,3.63%,2.13%,2.32%
COc1ccc(-c2cn3c(C(=O)Nc4ccccc4Cl)c(-c4ccccc4)c4c3n2CCCC4)cc1,0.33%,0.92%,-0.58%

SMILES,inhibition [1],inhibition [2],inhibition [3]
Cc1nc(C)c(CC(=O)Nc2ccc(-c3ccc(-c4nc5cc(C(F)(F)F)ccc5[nH]4)s3)cc2)s1,2.35%,2.1%,-0.02%
Fc1ccc2[nH]c(-c3ccc(-c4ccc(CN5CCCCC5)cc4)s3)nc2c1,5.07%,4.14%,1.79%
Cc1cc(CN2CCC(N3CC(c4ccccc4)(c4ccccc4)OC3=O)C2)ccc1O (stereo not drawn),4.14%,3.7%,8.06%
CN(CCCN(C)c1cc(NC(=O)c2ccc(F)cc2)ccn1)Cc1cccc(O)c1,-1.12%,-0.11%,-0.03%
C=CCc1c(C(=O)NCC23CC4CC(CC(C4)C2)C3)nc2ccccc2c1O,-2.74%,0.27%,3.24%
N=C(N)NC(=O)Nc1cc(Cl)c(F)c(Cl)c1,3.91%,4.24%,0.63%
CN/C(=C\[N+](=O)[O-])NCCSCc1cc(C)c(CN(C)C)s1,5.43%,5.21%,5.98%
NC1CCN(Cc2cccc(-c3ccc(-c4nc5ccccc5[nH]4)s3)c2)C1 (stereo not drawn),3.94%,2.41%,4.58%
O=C(/C=C/c1ccc(Cl)c(Cl)c1)NCCCCCN1CCC(NC(=O)Nc2ccc(Cl)cc2Cl)CC1,-0.07%,-0.77%,-2.38%
Cc1ccc(CON2C(N)=NC(N)=NC2(C)C)c(Cl)c1.Cc1ccc(CON2C(N)=NC(N)=NC2(C)C)cc1Cl,2.94%,4.84%,1%
COc1ccc(CCn2c(=N)c(C(=O)NCc3ccccc3)cc3c(=O)n4ccccc4nc32)cc1,12.9%,12.8%,8.6%
Cn1cc(C2CCN(CCCCCNC(=O)/C=C/c3ccc(Cl)c(Cl)c3)CC2)c2cc(O)ccc21,1.48%,2.56%,1.47%
CCOC(=O)c1ccc(NC(=O)Nc2cccc(-c3cccc(-c4nc5ccccc5[nH]4)c3)c2)cc1,10.4%,7.84%,8.27%
Cn1nc(C(F)(F)F)c(-c2ccc(F)cc2)c1NC(=O)Nc1ccc(F)cc1F,2.96%,2.65%,2.29%
CC(C)Oc1cc2c(cc1NS(=O)(=O)c1ccc(-c3ccc(Cl)cc3)cc1F)CCN(C)CC2,1.27%,0.75%,-0.15%
N#Cc1ccc(CN2CCC(Oc3ccc(NC(=O)c4ccsc4)cc3Cl)C2)cc1 (stereo not drawn),8.19%,11.8%,8.45%
O=C(N[C@@H](CC1CCCCC1)C(=O)NCCN1CCCC1)c1ccc(O)c(-c2cccc(C(F)(F)F)c2)c1,-0.44%,-0.43%,0.16%
CCN(CC)CCn1c(=N)n(CC(=O)c2ccc(-c3ccccc3)cc2)c2ccccc21,0.58%,1.91%,2.35%
Cn1cccc1CCNCc1ccc(-c2cccc(-c3nc4cc(F)ccc4[nH]3)c2)cc1,3.65%,3.24%,3.01%
O=C(NCCN1CCCC1)c1ccc(-c2ccc(-c3nc4cc(C(F)(F)F)ccc4[nH]3)s2)cc1,3.7%,2.28%,3.38%
Cc1nc(-c2ccc(C#N)cc2)sc1C(=O)NCCCCN1CCC(c2ccc3c(c2OCCO)CCCC3)CC1,6.87%,6.02%,3.7%
O=C(Nc1cccc(-c2ccc(-c3nc4cc(F)ccc4[nH]3)s2)c1)c1cccnc1,5.68%,4.85%,3.13%
O=C(C=Cc1ccc(C(=O)Nc2ccc(C3=NCCN3)cc2)cc1)Nc1ccc(C2=NCCN2)cc1,5.16%,5.38%,5.13%
CCCC(CCC)n1ccc2c3c(N)nc(N)nc3ccc21,59.8%,70.1%,44.5%

SMILES,inhibition [1],inhibition [2],inhibition [3]
Cc1ccc(C(NC(=O)c2ccccc2)c2ccc3cccnc3c2O)cc1 (stereo not drawn),4.29%,6.5%,-0.04%
Cc1cccc2nc(-c3cccc(-c4cccc(NC(=O)NCc5ccccc5)c4)c3)[nH]c12,3.73%,5.29%,-4.27%
CC1(C)N=C(N)N=C(N)N1OCCCOc1cc(Cl)c(Cl)cc1Cl,3.4%,4.05%,2.71%
Cc1cccc2nc(-c3ccc(-c4ccc(CNCc5ccc(CN)cc5)cc4)s3)[nH]c12,5.43%,8.51%,0.48%
Ic1cc(CNC2CCCCC2)ccc1OCc1cccc(COc2ccc(CNC3CCCCC3)cc2I)c1,4.09%,3.76%,2.65%
COc1cc(OC)cc(-c2nn(-c3ccc([N+](=O)[O-])cc3C#N)c(=S)n2Cc2ccco2)c1,0.03%,-1.55%,4.15%
CN1CCN(CCCN(Cc2csc(-c3ccc(CNCc4ccccc4)cc3)n2)S(=O)(=O)c2cccc3cccnc23)CC1,0.74%,5.92%,4.06%
O=C(Nc1ccc(CCNC2=NCCN2)cc1)Nc1ccc(CCNC2=NCCN2)cc1,3.77%,3.97%,3.62%
COc1cc(/C=N/Nc2nc(Nc3ccccc3)nc(Nc3ccccc3)n2)ccc1OCc1ccccc1[N+](=O)[O-],4.18%,3.92%,0.87%
CN(C(=O)c1cc2c(-c3cncnc3)cccc2[nH]1)c1ccccc1,2.07%,-0.81%,-0.72%
Cc1[nH]c(C)c(-c2ccc(OCc3ccc(OC(F)(F)F)cc3)nc2)c(=O)c1Cl,13.3%,15.2%,11.2%
Cc1cccc2nc(-c3ccc(-c4ccc(NC(=O)Nc5ccc(Cl)cc5)cc4)s3)[nH]c12,1.01%,1.2%,0.32%
O=C(/C=C/c1ccc(Cl)cc1)NCCCCCN1CCC(c2c[nH]c3ccccc23)CC1,3.62%,3.59%,0.35%
N#Cc1cccc(C(=O)Nc2cccc(-c3cccc(CN4CCNCC4)c3)c2)c1,4.13%,6.34%,3.25%
Cc1cc(=NN=Cc2ccc(F)cc2)c2cccc(C)c2[nH]1,3.22%,2.28%,3.02%
COc1ccc(CNc2ncnc3c2[nH]c2ccc(F)cc23)cc1,7.12%,7.69%,4.52%
OCC1CCN(Cc2cccc(-c3ccc(-c4nc5cc(C(F)(F)F)ccc5[nH]4)s3)c2)CC1,4.2%,4.88%,3.14%
COCCN1CCC(N(CC2(O)CCN(c3ccc(C(F)(F)F)cc3)CC2)C(=O)Cn2c(SCc3cccc(F)c3F)cc(=O)c3ccccc32)CC1,-0.38%,0.65%,0.85%
CC(CON1C(N)=NC(N)=NC1(C)C)c1ccc(Cl)cc1Cl (stereo not drawn),23.2%,37.1%,24.2%
Cc1cc(N[C@@H](Cc2ccccc2)C(=O)NC2CCCC2)nc(NCc2ccccc2C)n1,6.22%,6.32%,4.04%
COc1ccc2nccc([C@@H](O)CN3CCC(NCc4nc5c(C#N)cccc5[nH]4)CC3)c2c1,3.6%,3.33%,3.84%
COc1cc(N)c(Cl)cc1C(=O)NCC1CCN(c2nc(C)cc(C)n2)CC1,1.37%,0.61%,-0.76%
COc1cccc2cc(C(=O)N[C@@H](CC(C)C)C(=O)N[C@H](/C=N/N(C)C(=O)OC(C)(C)C)CC(=O)OC(C)(C)C)oc12,2.84%,3.79%,3.79%
